According to PubChem BioAssay:
Active and inactive are the calls of the source. How the calls were made is not given here.

These compounds were tested on Aerobactin synthetase IucA (Klebsiella pneumoniae hvKP1) (assay: Biochemical IucA enzyme inhibition primary screen of the Spectrum library (AID 1346200;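 further: 100% = wells without compound and 0% = wells lacking enzyme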)). Conditions: malachite green pyrophosphate, A620, at 8 µM, hits give low values.

Row | Structure (SMILES) | activity remaining
1 | Cc1cccc(N(C)C(=S)Oc2ccc3ccccc3c2)c1 | 116% (inactive)
2 | CC1(C)C(=O)C=C[C@@]2(C)C1C=C[C@]1(C)C2CC[C@@]2(C)[C@H](c3ccoc3)OC(=O)C3OC321 (stereo not given in full) | 102% (inactive)
3 | CC1(C)CC23C(=O)CCC(O)C2(C)CCC13 (stereo not given) | 113% (inactive)
4 | COc1c2ccoc2c(OC)c2oc(=O)ccc12 | 121% (inactive)
5 | COc1ccc(-c2coc3cc(OC(C)=O)cc(OC(C)=O)c3c2=O)cc1 | 92.5% (inactive)
6 | CCN(CC)C(=O)N1CCN(C)CC1 | 118% (inactive)
7 | CC(=O)Oc1ccc2c(c1)CCC1C2CC[C@@]2(C)C1CC[C@@H]2OC(C)=O (stereo not given in full) | 120% (inactive)
8 | CC(=O)O[C@H]1CC[C@]2(C)C3CC(=O)[C@]4(C)C(C(C)=O)=CCC4C3CC[C@H]2C1 (stereo not given in full) | 101% (inactive)
9 | CC[C@H]1OC(=O)[C@H](C)[C@@H](O[C@H]2C[C@@](C)(OC)[C@@H](O)[C@H](C)O2)[C@H](C)[C@@H](O[C@@H]2O[C@H](C)C[C@H](N(C)C)[C@H]2O)[C@](C)(O)C[C@@H](C)[C@@H]2N[C@@H](COCCOC)O[C@H]([C@H]2C)[C@]1(C)O | 117% (inactive)
10 | C[C@H]1[C@H](NC(=O)/C(=N/OC(C)(C)C(=O)O)c2csc(N)n2)C(=O)N1S(=O)(=O)O (stereo in doubt) | 113% (inactive)
11 | COc1ccc2cc1Oc1ccc(cc1)C[C@H]1c3cc(c(OC)cc3CCN1C)Oc1c(OC)c(OC)cc3c1[C@H](C2)N(C)CC3 | 108% (inactive)
12 | CN1CCc2cccc3c2C1Cc1ccc(O)c(O)c1-3 (stereo not given) | 87.4% (inactive)
13 | COc1cccc(/C=C/C(=O)O)c1C(C)C | 122% (inactive)
14 | C=CCSCC1Nc2cc(Cl)c(S(N)(=O)=O)cc2S(=O)(=O)N1 (stereo not given) | 91.6% (inactive)
15 | CC(C)CCCC(C)C1CCC2C3C[C@@H](O)[C@@]4(O)C[C@@H](O)CC[C@]4(C)C3CC[C@]12C (stereo not given in full) | 123% (inactive)
16 | CN1C(C)(C)CCCC1(C)C | 82.7% (inactive)
17 | C=CC1=C(C)/C(=C/c2[nH]c(Cc3[nH]c(/C=C4\NC(=O)C(C)=C4C=C)c(C)c3CCC(=O)O)c(CCC(=O)O)c2C)NC1=O | 112% (inactive)
18 | COc1ccc(-c2c(O)c3c(OC)c4c(cc3oc2=O)OC(C)(C)CC4)cc1 | 99.1% (inactive)
19 | CC(=O)Oc1cc(C)c2c(c1C=O)Oc1c(c(C)c(OC(C)=O)c3c1C(OC(C)=O)OC3=O)OC2=O (stereo not given) | 106% (inactive)
20 | O=C1c2ccccc2C(=O)C1c1ccccc1 | 121% (inactive)

Row | Structure (SMILES) | activity remaining
21 | COc1ccc2c(c1)OCC(Cc1ccc(OC)c(O)c1)C2=O (stereo not given) | 115% (inactive)
22 | CC(=O)c1cc2c(cc1O)OC(C)(C)C=C2 | 96.6% (inactive)
23 | Nc1cc(-c2ccncc2)c[nH]c1=O | 122% (inactive)
24 | CCC(C)C(NC)C(=O)O (stereo not given) | 116% (inactive)
25 | COC1=CC(=O)C(C(=O)c2ccccc2)=CC1=O | 93.6% (inactive)
26 | O=C1c2ccccc2C(=O)c2c1ccc(O)c2O | 112% (inactive)
27 | COc1cc(NS(=O)(=O)c2ccc(N)cc2)ncn1 | 92.3% (inactive)
28 | C[C@H]1COC2=C1C(=O)C(=O)c1c2ccc2c1CCCC2(C)C | 106% (inactive)
29 | CCCC(=O)Nc1ncnc2c1ncn2C1O[C@@H]2COP(=O)(O)O[C@H]2[C@H]1OC(=O)CCC (stereo not given in full) | 107% (inactive)
30 | COC(=O)C1=CO[C@@H](O[C@@H]2O[C@H](CO)[C@@H](O)[C@H](O)[C@H]2O)[C@@H]2[C@@H](C)[C@@H](O)C[C@H]12 | 101% (inactive)
31 | CC(=O)O[C@@H]1C=C[C@@]2(C)C(C[C@@H](OC(C)=O)[C@@]3(C)C4=CC(=O)O[C@@H](c5ccoc5)[C@]4(C)CCC23)C1(C)C (stereo not given in full) | 82.6% (inactive)
32 | COc1ccc2c(c1)OC/C(=C/c1ccc(OC)c(OC)c1)C2=O | 123% (inactive)
33 | CNS(=O)(=O)Cc1ccc2[nH]cc(CCN(C)C)c2c1 | 115% (inactive)
34 | CC(=O)N[C@@H](CCC(=O)O)C(=O)O | 92.3% (inactive)
35 | C[C@H]1CC2C([C@@H](O)C[C@@]3(C)C2CC[C@]3(O)C(=O)COC(=O)CCC(=O)O)[C@@]2(C)C=CC(=O)C=C12 (stereo not given in full) | 91.3% (inactive)
36 | NC(=O)c1ccc[n+]([C@@H]2O[C@H](COP(=O)([O-])OP(=O)(O)OC[C@H]3O[C@@H](n4cnc5c(N)ncnc54)[C@H](O)[C@@H]3O)[C@@H](O)[C@H]2O)c1 | 108% (inactive)
37 | O=S(=O)(O)CCS | 118% (inactive)
38 | COc1cc(OC)c2c(=O)c(O)c(-c3ccc(OC)c(OC)c3)oc2c1 | 107% (inactive)
39 | O=c1c(O)c(-c2ccc(O)c(O)c2)oc2cc(O)ccc12 | 101% (inactive)
40 | COC(=O)[C@@H]1OC(=O)C2OC23[C@@]1(C)CCC1[C@@]2(C)CCC(=O)C(C)(C)C2C[C@@H](OC(C)=O)[C@]13C (stereo not given in full) | 112% (inactive)
